Measurements as given in article PMC11006913.
Substitutions are numbered along the chain they refer to.

Experiments:
Test in all cases: PBM; 200 nM protein, PBS
Details in all cases: dsDNA, one strand shown
SIX6 [1] = biological target: T1, SIX6 (Homo sapiens, UniProt O95475 114-200, L167I)
T1 sequence: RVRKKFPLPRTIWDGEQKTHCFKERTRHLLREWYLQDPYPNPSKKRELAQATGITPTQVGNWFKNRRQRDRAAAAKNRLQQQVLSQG

SIX6 [2] = biological target: T2, SIX6 (Homo sapiens, UniProt O95475 114-200, L143V)
T2 sequence: T1 sequence with L30V, I54L

SIX6 [3] = biological target: T3, SIX6 (Homo sapiens, UniProt O95475 114-200, H141N)
T3 sequence: T1 sequence with H28N, I54L

SIX6 [4] = biological target: T4, SIX6 (Homo sapiens, UniProt O95475 114-200, T165P)
T4 sequence: T1 sequence with T52P, I54L

SIX6 [5] = biological target: T5, SIX6 (Homo sapiens, UniProt O95475 114-200, L167M)
T5 sequence: T1 sequence with I54M

SIX6 [6] = biological target: T6, SIX6 (Homo sapiens, UniProt O95475 114-200, L143I)
T6 sequence: T1 sequence with L30I, I54L

SIX6 [7] = biological target: T7, SIX6 (Homo sapiens, UniProt O95475 114-200, T165G)
T7 sequence: T1 sequence with T52G, I54L

SIX6 [8] = biological target: T8, SIX6 (Homo sapiens, UniProt O95475 114-200, T165A)
T8 sequence: T1 sequence with T52A, I54L

SIX6 [9] = biological target: T9, SIX6 (Homo sapiens, UniProt O95475 114-200)
T9 sequence: T1 sequence with I54L

SIX6 [10] = biological target: T10, SIX6 (Homo sapiens, UniProt O95475 114-200, T139Q)
T10 sequence: T1 sequence with T26Q, I54L

SIX6 [11] = biological target: T11, SIX6 (Homo sapiens, UniProt O95475 114-200, L143M)
T11 sequence: T1 sequence with L30M, I54L

SIX6 [12] = biological target: T12, SIX6 (Homo sapiens, UniProt O95475 114-200, L167V)
T12 sequence: T1 sequence with I54V

SIX6 [13] = biological target: T13, SIX6 (Homo sapiens, UniProt O95475 114-200, T165I)
T13 sequence: T1 sequence with T52I, I54L

| Sequence | binding signal (SIX6 [1]) | binding signal (SIX6 [2]) | binding signal (SIX6 [3]) | binding signal (SIX6 [4]) | binding signal (SIX6 [5]) | binding signal (SIX6 [6]) | binding signal (SIX6 [7]) | binding signal (SIX6 [8]) | binding signal (SIX6 [9]) | binding signal (SIX6 [10]) | binding signal (SIX6 [11]) | binding signal (SIX6 [12]) | binding signal (SIX6 [13]) |
| --- | --- | --- | --- | --- | --- | --- | --- | --- | --- | --- | --- | --- | --- |
| ATCGTGTC | 10.1 upbm affinity estimate (log intensity, higher = more binding, comparable within an allelic series) | 9.87 upbm affinity estimate (log intensity, higher = more binding, comparable within an allelic series) | 10.2 upbm affinity estimate (log intensity, higher = more binding, comparable within an allelic series) | 9.63 upbm affinity estimate (log intensity, higher = more binding, comparable within an allelic series) | 9.93 upbm affinity estimate (log intensity, higher = more binding, comparable within an allelic series) | 9.97 upbm affinity estimate (log intensity, higher = more binding, comparable within an allelic series) | 10.3 upbm affinity estimate (log intensity, higher = more binding, comparable within an allelic series) | 10.3 upbm affinity estimate (log intensity, higher = more binding, comparable within an allelic series) | 10.3 upbm affinity estimate (log intensity, higher = more binding, comparable within an allelic series) |  |  |  |  |
| GATACCGA | 10.5 upbm affinity estimate (log intensity, higher = more binding, comparable within an allelic series) | 9.92 upbm affinity estimate (log intensity, higher = more binding, comparable within an allelic series) | 10.4 upbm affinity estimate (log intensity, higher = more binding, comparable within an allelic series) | 9.38 upbm affinity estimate (log intensity, higher = more binding, comparable within an allelic series) | 10.1 upbm affinity estimate (log intensity, higher = more binding, comparable within an allelic series) | 9.98 upbm affinity estimate (log intensity, higher = more binding, comparable within an allelic series) | 10.6 upbm affinity estimate (log intensity, higher = more binding, comparable within an allelic series) | 10.5 upbm affinity estimate (log intensity, higher = more binding, comparable within an allelic series) | 10.5 upbm affinity estimate (log intensity, higher = more binding, comparable within an allelic series) | 10.6 upbm affinity estimate (log intensity, higher = more binding, comparable within an allelic series) |  |  |  |
| CGCACTCC | 8.92 upbm affinity estimate (log intensity, higher = more binding, comparable within an allelic series) | 8.98 upbm affinity estimate (log intensity, higher = more binding, comparable within an allelic series) | 8.96 upbm affinity estimate (log intensity, higher = more binding, comparable within an allelic series) | 9.15 upbm affinity estimate (log intensity, higher = more binding, comparable within an allelic series) | 8.96 upbm affinity estimate (log intensity, higher = more binding, comparable within an allelic series) | 9.01 upbm affinity estimate (log intensity, higher = more binding, comparable within an allelic series) | 9.09 upbm affinity estimate (log intensity, higher = more binding, comparable within an allelic series) | 9.06 upbm affinity estimate (log intensity, higher = more binding, comparable within an allelic series) | 9.04 upbm affinity estimate (log intensity, higher = more binding, comparable within an allelic series) | 9 upbm affinity estimate (log intensity, higher = more binding, comparable within an allelic series) | 8.9 upbm affinity estimate (log intensity, higher = more binding, comparable within an allelic series) | 8.95 upbm affinity estimate (log intensity, higher = more binding, comparable within an allelic series) | 8.97 upbm affinity estimate (log intensity, higher = more binding, comparable within an allelic series) |
| GATACCCC | 11.5 upbm affinity estimate (log intensity, higher = more binding, comparable within an allelic series) | 10.4 upbm affinity estimate (log intensity, higher = more binding, comparable within an allelic series) | 11.5 upbm affinity estimate (log intensity, higher = more binding, comparable within an allelic series) | 9.41 upbm affinity estimate (log intensity, higher = more binding, comparable within an allelic series) | 11 upbm affinity estimate (log intensity, higher = more binding, comparable within an allelic series) | 10.5 upbm affinity estimate (log intensity, higher = more binding, comparable within an allelic series) | 11.6 upbm affinity estimate (log intensity, higher = more binding, comparable within an allelic series) | 11.3 upbm affinity estimate (log intensity, higher = more binding, comparable within an allelic series) | 11.3 upbm affinity estimate (log intensity, higher = more binding, comparable within an allelic series) | 11.4 upbm affinity estimate (log intensity, higher = more binding, comparable within an allelic series) | 11.2 upbm affinity estimate (log intensity, higher = more binding, comparable within an allelic series) | 11.2 upbm affinity estimate (log intensity, higher = more binding, comparable within an allelic series) | 11.2 upbm affinity estimate (log intensity, higher = more binding, comparable within an allelic series) |
| GATCCGGA | 10.4 upbm affinity estimate (log intensity, higher = more binding, comparable within an allelic series) | 9.71 upbm affinity estimate (log intensity, higher = more binding, comparable within an allelic series) | 10.2 upbm affinity estimate (log intensity, higher = more binding, comparable within an allelic series) | 9.25 upbm affinity estimate (log intensity, higher = more binding, comparable within an allelic series) |  | 9.87 upbm affinity estimate (log intensity, higher = more binding, comparable within an allelic series) | 10.4 upbm affinity estimate (log intensity, higher = more binding, comparable within an allelic series) | 10.3 upbm affinity estimate (log intensity, higher = more binding, comparable within an allelic series) | 10.4 upbm affinity estimate (log intensity, higher = more binding, comparable within an allelic series) | 10.7 upbm affinity estimate (log intensity, higher = more binding, comparable within an allelic series) |  | 10.3 upbm affinity estimate (log intensity, higher = more binding, comparable within an allelic series) | 10.2 upbm affinity estimate (log intensity, higher = more binding, comparable within an allelic series) |
| AGGATATC | 11.1 upbm affinity estimate (log intensity, higher = more binding, comparable within an allelic series) | 10.2 upbm affinity estimate (log intensity, higher = more binding, comparable within an allelic series) | 11.1 upbm affinity estimate (log intensity, higher = more binding, comparable within an allelic series) | 9.73 upbm affinity estimate (log intensity, higher = more binding, comparable within an allelic series) | 10.7 upbm affinity estimate (log intensity, higher = more binding, comparable within an allelic series) | 10.3 upbm affinity estimate (log intensity, higher = more binding, comparable within an allelic series) | 11.2 upbm affinity estimate (log intensity, higher = more binding, comparable within an allelic series) | 11.1 upbm affinity estimate (log intensity, higher = more binding, comparable within an allelic series) | 10.9 upbm affinity estimate (log intensity, higher = more binding, comparable within an allelic series) | 11.1 upbm affinity estimate (log intensity, higher = more binding, comparable within an allelic series) | 10.9 upbm affinity estimate (log intensity, higher = more binding, comparable within an allelic series) | 10.9 upbm affinity estimate (log intensity, higher = more binding, comparable within an allelic series) | 10.9 upbm affinity estimate (log intensity, higher = more binding, comparable within an allelic series) |
